Measurements as given in the supplement of paper PMC10849652.
The full data set covers some 7,900 targets. This sample favours those with a hit. About 0.6% of all pairs of compound and target were hits. Unmarked numbers belong to inactive results.

compound: c1cn2cc(-c3ccc4cn[nH]c4c3)nc(Nc3ccc(N4CCOCC4)cc3)c2n1 [entospletinib]; assay: log2 fold change, soluble protein after heating vs DMSO (PISA); higher = thermal stabilisation; K562 cells, 10 uM, 30 min; active = over 0.2 and 3.5 SD of the protein, either way, in both replicates (recomputed)
Procedure, shortened: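 K562 cells at 2×10^6 cells/mL were treated for 30 min with 10 μM compound, and aliquots were heated for 3 min over 48°C-58°C before pooling. Extraction used PBS with 0.5% NP-40 at 4°C, and soluble protein was the supernatant after 21,000xg for 90 min, measured by TMTpro 16plex LC-MS/MS with channel sums equalised. Thermal stability values, relative to control samples and from duplicates, are log2 fold changes.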

Sequence of UniProt O60749 (O60749 whole entry, looked up): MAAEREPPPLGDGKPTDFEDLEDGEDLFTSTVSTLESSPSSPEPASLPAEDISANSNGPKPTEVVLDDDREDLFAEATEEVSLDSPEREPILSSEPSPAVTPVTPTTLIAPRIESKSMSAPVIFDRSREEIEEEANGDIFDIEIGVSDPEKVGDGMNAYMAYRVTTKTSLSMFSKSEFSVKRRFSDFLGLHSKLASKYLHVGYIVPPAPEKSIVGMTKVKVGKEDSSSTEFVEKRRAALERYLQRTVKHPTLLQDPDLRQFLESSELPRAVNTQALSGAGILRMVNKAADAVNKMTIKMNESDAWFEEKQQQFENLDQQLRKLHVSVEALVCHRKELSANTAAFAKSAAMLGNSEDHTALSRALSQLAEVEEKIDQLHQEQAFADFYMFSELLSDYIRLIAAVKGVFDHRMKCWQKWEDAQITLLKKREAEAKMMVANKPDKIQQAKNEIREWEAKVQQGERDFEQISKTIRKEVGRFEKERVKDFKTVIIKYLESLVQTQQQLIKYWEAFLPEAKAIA
Sequence of UniProt P27105 (P27105 whole entry, looked up): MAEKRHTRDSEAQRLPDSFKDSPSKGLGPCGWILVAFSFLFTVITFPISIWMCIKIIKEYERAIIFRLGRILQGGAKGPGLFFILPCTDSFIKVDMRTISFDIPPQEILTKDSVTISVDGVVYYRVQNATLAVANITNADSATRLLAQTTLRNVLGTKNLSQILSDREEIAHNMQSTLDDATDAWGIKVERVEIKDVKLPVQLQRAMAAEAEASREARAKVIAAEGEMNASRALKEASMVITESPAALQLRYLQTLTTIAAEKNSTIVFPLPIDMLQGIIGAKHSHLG
Sequence of UniProt Q8IY18 (Q8IY18 whole entry, looked up): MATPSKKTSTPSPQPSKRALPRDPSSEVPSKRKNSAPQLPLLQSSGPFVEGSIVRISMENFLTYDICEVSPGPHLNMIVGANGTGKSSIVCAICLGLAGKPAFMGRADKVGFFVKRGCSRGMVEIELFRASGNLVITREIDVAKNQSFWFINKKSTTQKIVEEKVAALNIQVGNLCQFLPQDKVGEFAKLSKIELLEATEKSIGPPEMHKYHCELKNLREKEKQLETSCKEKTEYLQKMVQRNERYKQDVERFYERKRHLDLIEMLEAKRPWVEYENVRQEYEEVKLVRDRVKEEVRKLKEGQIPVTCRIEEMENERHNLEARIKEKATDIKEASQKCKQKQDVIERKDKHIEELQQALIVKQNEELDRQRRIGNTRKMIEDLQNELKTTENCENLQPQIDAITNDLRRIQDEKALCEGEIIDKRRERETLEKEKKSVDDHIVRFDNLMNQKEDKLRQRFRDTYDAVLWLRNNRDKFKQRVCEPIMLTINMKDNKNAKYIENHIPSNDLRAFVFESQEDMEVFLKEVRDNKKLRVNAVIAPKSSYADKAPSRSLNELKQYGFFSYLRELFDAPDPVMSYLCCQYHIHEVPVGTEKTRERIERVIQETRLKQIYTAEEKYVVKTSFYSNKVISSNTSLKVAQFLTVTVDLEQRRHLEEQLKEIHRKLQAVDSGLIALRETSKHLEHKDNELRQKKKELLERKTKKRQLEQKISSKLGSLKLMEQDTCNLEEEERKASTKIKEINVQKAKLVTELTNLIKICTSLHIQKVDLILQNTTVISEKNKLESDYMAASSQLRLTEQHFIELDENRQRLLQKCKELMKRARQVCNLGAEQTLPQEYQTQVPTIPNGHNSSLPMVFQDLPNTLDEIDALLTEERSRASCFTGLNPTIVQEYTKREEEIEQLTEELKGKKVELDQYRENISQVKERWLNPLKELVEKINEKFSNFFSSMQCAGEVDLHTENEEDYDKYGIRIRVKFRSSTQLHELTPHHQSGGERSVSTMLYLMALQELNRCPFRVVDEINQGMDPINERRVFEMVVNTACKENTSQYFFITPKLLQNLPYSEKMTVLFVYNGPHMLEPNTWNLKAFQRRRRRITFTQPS
Sequence of UniProt O75494 (O75494 whole entry, looked up): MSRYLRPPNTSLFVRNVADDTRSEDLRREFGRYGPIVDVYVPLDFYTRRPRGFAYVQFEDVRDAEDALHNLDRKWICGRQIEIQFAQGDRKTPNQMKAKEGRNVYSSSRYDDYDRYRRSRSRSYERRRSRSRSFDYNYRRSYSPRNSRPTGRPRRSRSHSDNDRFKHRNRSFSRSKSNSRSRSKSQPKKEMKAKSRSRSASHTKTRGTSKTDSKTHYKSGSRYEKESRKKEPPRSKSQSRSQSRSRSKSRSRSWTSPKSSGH
Sequence of UniProt Q9Y5X1 (Q9Y5X1 whole entry, looked up): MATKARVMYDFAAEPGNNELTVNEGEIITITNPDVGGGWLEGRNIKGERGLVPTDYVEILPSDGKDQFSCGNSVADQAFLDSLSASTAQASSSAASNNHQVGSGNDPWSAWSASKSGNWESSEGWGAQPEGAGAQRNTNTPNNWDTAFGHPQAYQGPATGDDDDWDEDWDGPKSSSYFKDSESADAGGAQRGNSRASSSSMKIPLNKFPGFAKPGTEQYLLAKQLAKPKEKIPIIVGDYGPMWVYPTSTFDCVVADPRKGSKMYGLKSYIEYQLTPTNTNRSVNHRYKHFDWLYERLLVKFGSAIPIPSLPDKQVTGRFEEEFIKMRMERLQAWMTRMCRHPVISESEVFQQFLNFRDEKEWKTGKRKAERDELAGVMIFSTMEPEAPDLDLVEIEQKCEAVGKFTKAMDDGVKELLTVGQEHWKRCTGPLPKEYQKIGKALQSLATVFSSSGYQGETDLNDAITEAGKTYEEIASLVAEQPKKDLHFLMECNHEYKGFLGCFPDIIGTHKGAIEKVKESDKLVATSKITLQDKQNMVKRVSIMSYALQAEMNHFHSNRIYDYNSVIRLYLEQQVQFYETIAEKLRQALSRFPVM
Sequence of UniProt Q00059 (Q00059 whole entry, looked up): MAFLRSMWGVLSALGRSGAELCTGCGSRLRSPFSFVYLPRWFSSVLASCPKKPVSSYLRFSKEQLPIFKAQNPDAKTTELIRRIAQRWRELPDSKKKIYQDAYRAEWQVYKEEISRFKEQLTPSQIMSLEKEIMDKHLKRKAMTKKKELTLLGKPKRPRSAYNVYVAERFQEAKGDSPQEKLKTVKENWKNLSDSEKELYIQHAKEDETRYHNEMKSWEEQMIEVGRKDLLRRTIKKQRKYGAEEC
Sequence of UniProt Q96CQ1 (Q96CQ1 whole entry, looked up): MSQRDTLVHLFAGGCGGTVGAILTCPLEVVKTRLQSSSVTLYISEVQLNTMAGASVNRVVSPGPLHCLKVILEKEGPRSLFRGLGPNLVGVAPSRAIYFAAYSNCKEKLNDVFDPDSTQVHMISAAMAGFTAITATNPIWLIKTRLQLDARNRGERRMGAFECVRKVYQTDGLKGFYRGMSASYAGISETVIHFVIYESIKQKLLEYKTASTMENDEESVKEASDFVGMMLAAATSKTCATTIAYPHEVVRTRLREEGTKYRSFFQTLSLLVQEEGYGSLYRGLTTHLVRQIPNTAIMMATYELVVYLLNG
Sequence of UniProt P35270 (P35270 whole entry, looked up): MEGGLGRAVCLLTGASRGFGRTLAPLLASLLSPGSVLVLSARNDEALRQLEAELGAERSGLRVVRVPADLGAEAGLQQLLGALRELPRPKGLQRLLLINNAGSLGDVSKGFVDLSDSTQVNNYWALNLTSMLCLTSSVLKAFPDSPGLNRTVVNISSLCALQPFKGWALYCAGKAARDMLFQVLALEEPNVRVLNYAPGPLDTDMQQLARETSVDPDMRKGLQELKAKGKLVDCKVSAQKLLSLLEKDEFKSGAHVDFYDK
Sequence of UniProt Q02447 (Q02447 whole entry, looked up): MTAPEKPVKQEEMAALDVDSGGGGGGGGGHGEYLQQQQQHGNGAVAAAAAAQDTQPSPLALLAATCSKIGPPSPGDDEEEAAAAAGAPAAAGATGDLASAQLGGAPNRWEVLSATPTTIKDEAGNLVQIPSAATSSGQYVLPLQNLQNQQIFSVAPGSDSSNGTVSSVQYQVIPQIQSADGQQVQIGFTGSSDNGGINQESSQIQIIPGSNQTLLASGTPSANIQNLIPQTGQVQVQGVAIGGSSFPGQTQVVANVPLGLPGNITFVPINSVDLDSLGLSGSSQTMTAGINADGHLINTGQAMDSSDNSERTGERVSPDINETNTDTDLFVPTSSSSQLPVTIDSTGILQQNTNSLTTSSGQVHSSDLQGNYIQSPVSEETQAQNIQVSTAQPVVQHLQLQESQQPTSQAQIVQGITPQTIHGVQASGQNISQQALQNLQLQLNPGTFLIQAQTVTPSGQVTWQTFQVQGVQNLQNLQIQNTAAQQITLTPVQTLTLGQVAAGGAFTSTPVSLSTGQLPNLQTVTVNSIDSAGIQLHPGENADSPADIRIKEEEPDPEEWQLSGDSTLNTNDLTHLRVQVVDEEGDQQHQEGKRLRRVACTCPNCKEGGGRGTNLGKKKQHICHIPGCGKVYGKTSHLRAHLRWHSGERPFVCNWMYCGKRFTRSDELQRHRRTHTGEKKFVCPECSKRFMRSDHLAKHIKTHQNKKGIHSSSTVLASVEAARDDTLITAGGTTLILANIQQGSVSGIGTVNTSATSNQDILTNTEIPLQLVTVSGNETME
Sequence of UniProt P62318 (P62318 whole entry, looked up): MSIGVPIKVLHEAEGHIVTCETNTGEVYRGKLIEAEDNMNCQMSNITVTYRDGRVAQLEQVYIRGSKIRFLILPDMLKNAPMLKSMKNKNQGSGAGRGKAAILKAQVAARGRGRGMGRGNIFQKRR
Sequence of UniProt P56962 (P56962 whole entry, looked up): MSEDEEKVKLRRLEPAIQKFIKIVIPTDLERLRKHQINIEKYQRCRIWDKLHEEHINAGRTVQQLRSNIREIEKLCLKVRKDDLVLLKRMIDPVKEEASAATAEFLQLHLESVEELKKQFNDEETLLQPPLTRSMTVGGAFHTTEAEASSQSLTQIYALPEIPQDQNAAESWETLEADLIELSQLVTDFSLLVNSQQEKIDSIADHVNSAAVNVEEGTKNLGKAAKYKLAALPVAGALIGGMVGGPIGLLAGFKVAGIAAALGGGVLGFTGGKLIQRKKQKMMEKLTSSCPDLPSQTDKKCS
Sequence of UniProt P63165 (P63165 whole entry, looked up): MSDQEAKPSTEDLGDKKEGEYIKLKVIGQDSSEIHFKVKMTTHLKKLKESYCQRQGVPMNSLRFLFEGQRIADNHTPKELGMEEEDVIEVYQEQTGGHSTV

Target | log2 fold change
SNRNP27 (UniProt Q8WVK2) | 0.025
SMARCA4 (UniProt P51532) | 0.097
TFAM (UniProt Q00059) | 0.08
TCERG1 (UniProt O14776) | -0.043
SPAG9 (UniProt O60271) | 0.024
SLC7A6 (UniProt Q92536) | 0.031
TIMM13 (UniProt Q9Y5L4) | -0.086
SYNE1 (UniProt Q8NF91) | -0.141
SMARCB1 (UniProt Q12824) | 0.887 (active)
TERF2IP (UniProt Q9NYB0) | -0.026
SMC5 (UniProt Q8IY18) | 0.016
TAOK1 (UniProt Q7L7X3) | -0.009
THADA (UniProt Q6YHU6) | 0.004
TBK1 (UniProt Q9UHD2) | 0.108
STX17 (UniProt P56962) | -0.071
SRSF2 (UniProt Q01130) | 0.071
SNX2 isoform 2 (UniProt O60749) | -0.255
SLC25A36 (UniProt Q96CQ1) | 0.022

Target | log2 fold change
SPR (UniProt P35270) | 0.057
SRSF11 (UniProt Q05519) | 0
TM9SF4 (UniProt Q92544) | 0.022
SNX9 (UniProt Q9Y5X1) | -0.01
SUMO1 (UniProt P63165) | 0.038
TATDN2 (UniProt Q93075) | -0.046
SMCHD1 (UniProt A6NHR9) | 0.049
SULT1A1 (UniProt P50225) | -0.057
SNRPD3 (UniProt P62318) | 0.01
SLK isoform 2 (UniProt Q9H2G2) | -0.059
STXBP2 isoform 3 (UniProt Q15833) | 0.099
STOM (UniProt P27105) | 0.048
TIMM21 (UniProt Q9BVV7) | 0.017
SRSF10 (UniProt O75494) | 0.235
SSX2 (UniProt Q16385) | 0.041
SP3 (UniProt Q02447) | -0.071
TECR (UniProt Q9NZ01) | -0.018
